# Pf Dd2 growth – qHTS Primary assay for Inhibitors of Plasmodium falciparum Dd2 growth in vitro | P. falciparum Dd2 growth, SYBR Green, 72 h | Potency, µM (top dose mostly 28.9 µM), inactives show at the top dose activity, negative = inhibition, actives largely listed as inhibitors | 120,000 tested, 4.3% active; active means well fitted inhibition curve with a large enough effect;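 further: plate controls were DMSO vehicle for no effect and reference drug for full effect; nearly all actives have a fitted effect of over 65% in size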
#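 Infected erythrocytes (Dd2, 0.3% parasitemia, 2.5% hematocrit final) are added to compound in RPMI-1640/Albumax II medium, grown 72 h at 37C in low oxygen, then lysed with saponin/Triton-X containing SYBR Green and read by fluorescence.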
# The depositor's hits bear a star; i = inactive; [ ] = another dose, or the depositor's remark. Many of the other results were omitted from the sample, so hits are more common in it than they were. Potency means the concentration at half of the fitted maximal effect.
SMILES,Pf Dd2 growth
CCn1cc2nc(SCc3cc(C)ccc3C)n(Cc3ccc(C)cc3)c(=O)c2n1,10µM*
COc1ccc(-c2cc([C@H]3CN4CC[C@H]3C[C@@H]4CNS(=O)(=O)c3ccc(Cl)cc3)n(C)n2)cc1OC,0.63µM*
CCOc1ccccc1CN1CCC2(CCN([S+](=O)([O-])c3cccc(C(F)(F)F)c3)CC2)Oc2ccccc21,8.9µM*
O=C(NCCSc1c(-c2ccc(Br)cc2)[nH]c2ccccc12)c1ccc(S(=O)(=O)N2CCOCC2)cc1,5.6µM*
O=C(Cc1ccccc1)N1Cc2ccccc2CC2(CCCN2Cc2ccncc2)C1 (stereo not drawn),8.9µM*
COc1ccccc1CC(=O)Nc1ccc2c(N3CCCCC3)ncnc2c1,14µM*
CC1(c2ccccc2)N(Cc2cccnc2)C(=O)OC12CCN(C(=O)Cc1cccc(F)c1)CC2 (stereo not drawn),i
O=C(C[C@H]1NC(=O)c2ccccc2NC1=O)Nc1nc(-c2cccnc2)cs1,i
CC(C)n1ccnc1C1CCCN(S(=O)(=O)c2ccccc2Cl)C1 (stereo not drawn),i
C[C@]1(CO)[C@H]2Cc3sc(NC(=O)c4c(F)cccc4F)nc3[C@@H](CC(=O)O)[C@]2(C)CC[C@H]1O,-4%
O=C(CCc1nc(-c2ccco2)no1)N[C@@H]1CCOC[C@H]1OCC1CCC1,-12%
COc1ccc(CN2C(=O)COC[C@H]2C(=O)NCCc2c[nH]c3ccccc23)c(OC)c1,i
CC(=O)c1ccc(NC(=O)Cn2c(N3CCc4ccccc4C3)nc(C)cc2=O)cc1,-17%
COCCN1CCC(N2CCN(S(=O)(=O)c3ccc(Cl)cc3C)CC2)C1=O (stereo not drawn),-8%
COc1cncc(CN2C[C@H]3[C@H](C2)[S+](=O)([O-])C(C)(C)C(=O)N3CC2CCOCC2)c1,10%
CN(C)c1ccc(CN2CCC3(CC2)NC(=O)c2ccccc2O3)cc1,i
Cc1ccc(C(=O)NC[C@H]2C[C@@H]3CCN2C[C@@H]3c2cc(-c3cccs3)nc(C)n2)cc1,7.1µM*
CC(=O)Nc1ccc(-c2ccc(=O)n3c2[C@@H]2C[C@@H](CN(S(=O)(=O)c4cccs4)C2)C3)cc1,i
O=C(C1CCCCC1)N1[C@H]2CC[C@@H]1c1cnc(-c3ccc(F)cc3)nc1C2,i
CNC(=O)[C@@H]1C[C@@H](O)CN1C1CCN(C(=O)CCc2nc3ccccc3s2)CC1,10%
COc1ccc(CNC(=O)c2nnn3cc(C)[nH]c(=O)c23)cc1,-28%
CCn1cc(-c2ccncc2)cc1C(=O)NCc1cccc(F)c1,0%
COc1ccc(-c2cnc3[nH]cc(CC(=O)Nc4ccc(C(F)(F)F)cc4)c3c2)cc1,i
COc1ccc(F)c(CN2CCC(CO)(CN3CCCC3)CC2)c1,i
Cc1cn2nnc(C(=O)NCC3CCCCC3)c2c(=O)[nH]1,6.3µM*
SMILES,Pf Dd2 growth
O=S(=O)(c1ccc(F)cc1)N1CCC(OC2CCN(Cc3ccccc3)CC2)CC1,i
O=C(NCc1cccc(F)c1)c1ccc2nccn2c1,-12%[44.1 µM]
C#C[C@H]1CN2CC[C@H]1C[C@@H]2CNS(=O)(=O)c1ccc(NC(C)=O)cc1,-6%[44.1 µM]
COCc1ccc2c(c1)c(OC(C)(C)C(=O)NC1CCN(C)CC1)nn2CCC(C)C,-22%[44.1 µM]
COc1ccc(C(=O)NC(C(=O)NC(C)C(C)C)C2CCN(C(=O)CC(C)(C)C)CC2)cc1 (stereo not drawn),-5%
COCCNC(=O)C[C@@H]1C[C@H]2O[C@H](CNC3Cc4ccccc4C3)[C@@H](O)[C@H]2O1,4%[44.1 µM]
O=C(Cc1c[nH]c2ncc(-c3ccncc3)cc12)NCc1cccnc1,5µM*
COc1ccc(-c2cn3c(n2)CO[C@@H](CNS(C)(=O)=O)C3)cc1,i
O=C(NCC1CCOCC1)c1ccco1,11%
NCC(=O)N1CCCC2(Cc3ccccc3CN2C(=O)Cc2cccc(Cl)c2)C1 (stereo not drawn),13µM*
Cc1cccc(C2CC(=O)Nc3cc4c(cc32)OCO4)c1 (stereo not drawn),-2%
O=C(COc1ccccc1)NC1CCN(c2cc(C(F)(F)F)ncn2)CC1,87%
COC(=O)CO[C@@H]1CO[C@H]2[C@@H]1OC[C@@H]2NS(=O)(=O)c1cccc2cccnc12,9%[44.1 µM]
CCCNc1cc(N2CCC(CCC(=O)O)CC2)ncn1,i
COc1ccc2[nH]cc(CCNC(=O)CCC3CCN(C(=O)c4ccccc4)CC3)c2c1,-29%
COc1ccc(NS(=O)(=O)c2cc3c(cc2C)NC(=O)CO3)c(OC)c1,4%
CCc1noc([C@@H]2CC(F)(F)CN2C(=O)c2ccco2)n1,i
O=C(NCC1Cn2cccc2CN1Cc1ccccc1)c1ccncc1 (stereo not drawn),-28%
COc1ccc(C2(C(=O)N3C[C@@H](CO)[C@H](c4ccccn4)C3)CC2)cc1,12%
O=C(NCc1ccccc1)c1ccc2oc(=O)n(Cc3ccccc3)c2c1,0%
O=C1CCCN1C1CCN([S+](=O)([O-])c2cccs2)CC1,17%[44.1 µM]
Cc1ccc([S+](=O)([O-])N2CCC3OCCN(C(C)C)C(=O)C3C2)cc1 (stereo not drawn),-21%[44.1 µM]
Cc1cc(C)n(CCC(=O)NCc2cccnc2Oc2ccccc2F)n1,-11%
COc1ccc(C(Nc2ccccn2)c2ccc3ccc(C)nc3c2O)cc1C (stereo not drawn),21%
COc1cc(-c2nc(-c3c(C)noc3C)cc3cc(C)oc23)ccn1,11µM*
SMILES,Pf Dd2 growth
Cc1ccc(S(=O)(=O)N2CCC(n3cnnc3C3CC3)CC2)cc1Cl,i
CCn1c(NCc2ccc(OC)c(OC)c2)nc2ccccc21,-5%
CC(C)(C)CC(=O)Nc1nc2c(s1)C[C@@H]1[C@](C)(CO)[C@H](O)CC[C@@]1(C)[C@@H]2CC(=O)NCc1ccccc1,i
Cn1nc(-c2ccc3ccccc3c2)cc1[C@H]1CN2CC[C@H]1C[C@@H]2COC(=O)Nc1cccc(C(F)(F)F)c1,21%
O=C(CC1COCCN1)NCCc1cnn(-c2ccccc2)c1 (stereo not drawn),-22%
Cc1ccc(CCNC(=O)c2ccc3c(c2)N(Cc2cccc(C)c2)C(=O)c2ccccc2S3(=O)=O)cc1,-2%
COc1ccc(NC(=O)OC[C@H]2C[C@@H]3CCN2C[C@@H]3c2cc(C3CCCC3)nc(-c3ccncc3)n2)cc1,1.8µM*
COc1ccc(-c2cc([C@H]3CN4CC[C@H]3C[C@@H]4CNS(=O)(=O)c3ccc(NC(C)=O)cc3)n(C)n2)cc1,i
O=C(Nc1ccc2c(c1)OCCO2)N1CCCC(Cc2noc(-c3ccncc3)n2)C1 (stereo not drawn),i
COc1ccc(-c2cn3cc(C(=O)NCC(N)=O)nc3c(=O)n2CC2CC2)c(F)c1,-28%
C=CCCC(CN1CCSCC1)Oc1cc(CC)nc(C)n1 (stereo not drawn),i
O=[S+]([O-])(c1ccccc1)N1CCC2(CC(c3cccc(C(F)(F)F)c3)=NO2)C1 (stereo not drawn),-23%
CCCC(C)N1CC2(CCN(Cc3nnc(-c4ccccc4)o3)CC2)OC1=O (stereo not drawn),-3%
Cn1c(=O)c2c(-c3ccccc3Br)n(CCc3ccccc3)cc2n(C)c1=O,-20%
COC(=O)N1CCn2c(nnc2-c2ccccc2)C1,-14%[44.1 µM]
CCOc1ccccc1C1NC(=O)N(CC(=O)NCc2ccc(OC)cc2)C2=C1C(=O)OC2 (stereo not drawn),i
COc1cccc(CN2CCc3nc(N4CCN(C)CC4)ncc3C2)c1,-22%
CCc1ccc(NC(=O)N2CC=C(c3c[nH]c4ccccc34)CC2)cc1,i
O=C(NCCCn1ccnn1)c1cccc(S(=O)(=O)N2CCOCC2)c1,1%
